The source of these data is PubChem BioAssay.

Structures are written as SMILES. Structures can show the parent of a compound that is named as a salt. Calls of active or inactive are those of the source. Cut-off read from the data, not from the text of the source, unless noted: active = inhibition above about 80%; inactive = the rest. Peptide text beside a SMILES is read from it. * marks the point of attachment. Tfa = O=C(C(F)(F)F)*

In assay [1] the target is NAD(+) hydrolase SARM1 (Homo sapiens) (UniProt Q6SZW1). Briefly: blocking NAD cleavage by SARM1 SAM-TIR – cell lysate, NAD-Glo luminescence (AID 1508614;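 active = compound whose remaining NAD level is above about 45 nM, limit read from the data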;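 note: higher remaining NAD means stronger inhibition of SARM1 NADase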). As to conditions: SAM-TIR HEK293T lysate NADase, at 1 µM, stronger effect = higher value.
Assay [2] can be described thus: growth inhibition, single agent or in combination, cell-based, chromothripsis tumors, cisplatin or BGB combos (AID 1671449).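 Note: cells exposed for 96 hours; 0% = vehicle DMSO and 100% = killing by high DMSO.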 As to conditions: LFS_MB_P medulloblastoma cells.
Assay [3] is described as follows: growth inhibition, single agent and combos, cell-based, chromothripsis tumors, cisplatin or BGB combos (AID 1671450).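 Note: cells exposed to compound for four days; 0% = vehicle DMSO and 100% = cell killing by high DMSO.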 The following applies: HDN33 neuroblastoma cells, stronger effect = higher value.
Assay [4] in a line: growth inhibition, single agents and combos, ICB984, cell-based, cisplatin or BGB combos, synergistic combos for chromothripsis tumors (AID 1671451; call rule not given here;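 note: cells exposed for 96 hours before readout; 0% = vehicle DMSO and 100% = killing by high DMSO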). The following applies: ICB984 medulloblastoma cells, drug combinations, stronger effect = higher value.
The nature of assay [5]: growth inhibition, single agents and combos, LFS_MB_1R, cell-based, cisplatin or BGB combos, synergistic combos for chromothripsis tumors (AID 1671452).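 Note: cells exposed for 96 hours before readout.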 The following applies: LFS_MB_1R medulloblastoma cells, stronger effect = higher value.
Assay [6] is described as follows: growth inhibition, single agents and combos, HTB85, cell-based, BGB or cisplatin IC20 combos, synergistic combos for chromothripsis tumors (AID 1671453).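 Note: cells exposed for 96 hours before readout; 0% = vehicle DMSO and 100% = high DMSO killing control.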 The following applies: HTB85 osteosarcoma cells, drug combinations, stronger effect = higher value.
Assay [7] in a line: growth inhibition, single agents and combos, CRL2098, cell-based, BGB or cisplatin IC20 combos, synergistic combos for chromothripsis tumors (AID 1671454).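 Note: cells exposed for 96 h before readout; 0% = vehicle DMSO and 100% = killing by high DMSO.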 The following applies: CRL2098 osteosarcoma cells, drug combinations, stronger effect = higher value.
Assay [8] is described as follows: growth inhibition, single agents and combos, HD-MB03, cell-based, BGB or cisplatin IC20 combos, synergistic combos for chromothripsis tumors (AID 1671455; in the data active = inhibition above about 83%;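 note: 0% = vehicle DMSO and 100% = high DMSO as cytotoxic control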). As to conditions: HD-MB03 medulloblastoma cells, stronger effect = higher value.
Assay [9] in a line: growth inhibition, single agents and combos, UWB1.289, cell-based, BGB or cisplatin combos, synergistic combos for chromothripsis tumors (AID 1671456).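 Note: cells exposed to compound for four days; 0% = vehicle DMSO and 100% = killing by high DMSO.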 As to conditions: UWB1.289 ovarian carcinoma cells, stronger effect = higher value.
The nature of assay [10]: growth inhibition, single agents and combos, LFS_MB_2R, cell-based, cisplatin combos, synergistic combos for chromothripsis tumors (AID 1671457).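 Note: cells exposed to compound for four days before readout.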 The following applies: LFS_MB_2R medulloblastoma cells, stronger effect = higher value.
Assay [11] in a line: growth inhibition, MDA-MB-436, cell-based, BGB or cisplatin combos, synergistic combos for chromothripsis tumors (AID 1671458; call rule not given here;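 note: cells exposed for 96 hours; 0% = vehicle DMSO and 100% = killing by high DMSO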). The following applies: MDA-MB-436 breast carcinoma growth inhibition, drug combinations, stronger effect = higher value.
The nature of assay [12]: UWB1.289_BRCA1 ovarian cancer growth, cell-based, BGB or cisplatin combinations (AID 1671459). As to conditions: UWB1.289 BRCA1 ovarian carcinoma, drug combinations, stronger effect = higher value.
Assay [13] can be described thus: drug combination toxicity in non-malignant astrocytes – cell-based, BGB or cisplatin IC20 combos, cytotoxicity control for chromothriptic childhood tumor combination screen (AID 1671460).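 Note: cells exposed to compounds for 96 hours before viability readout; 0% = vehicle and 100% = killing control.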 As to conditions: Human astrocytes, viability inhibition, drug combinations, at 0.5 µM, stronger effect = higher value.
The nature of assay [14]: BT084 cell growth, single and combined drugs, ICGC_MB145, cisplatin and BGB IC40 combos (AID 1671461).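 Note: cells exposed to drugs for 96 hours; 0% = vehicle DMSO and 100% = high DMSO full killing control.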 As to conditions: BT084 medulloblastoma cells, drug combinations, stronger effect = higher value.
A short description of assay [15]: RCMB18 cell growth, single agent and combined, cisplatin and BGB IC40 combos (AID 1671462).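 Note: cells exposed to compound for four days.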 The following applies: RCMB18 medulloblastoma cells, stronger effect = higher value.
A short description of assay [16]: CRL1545 cell growth, single agent and combined, cisplatin and BGB IC20 combos (AID 1671464).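 Note: cells exposed to compound for 96 hours before readout; 0% = vehicle DMSO and 100% = high DMSO killing control.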 As to conditions: CRL1545 osteosarcoma cells, stronger effect = higher value.
The target in assay [17] is Mitogen-activated protein kinase 7 (Homo sapiens) (UniProt Q13164). Put plainly: Gal4-ERK5 driven luciferase induction – cell-based, HTS, primary screen (AID 1508626;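 active = luciferase signal above three times the same-plate solvent-only control wells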;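 note: luciferase driven by Gal4-ERK5 fusion binding five Gal4 sites before minimal TATA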). The following applies: HeLa Gal4-ERK5 transactivation, 18 h, at 5 µM, stronger effect = higher value.
The mark [18] stands for this setting: measured here: combination with BGB IC40, at 0.05 µM.
Where [19] appears, read: measured here: with BGB IC20 combination, at 0.5 µM.
Where [20] appears, read: measured here: with cisplatin IC20 combination, at 0.5 µM.
The mark [21] stands for this setting: measured here: combination with cisplatin, at 0.5 µM.
[22] abbreviates: measured here: combination with cisplatin, at 5 µM.

Mitogen-activated protein kinase 7 (Homo sapiens), sequence (Q13164 whole entry, looked up, the tested form may be a part): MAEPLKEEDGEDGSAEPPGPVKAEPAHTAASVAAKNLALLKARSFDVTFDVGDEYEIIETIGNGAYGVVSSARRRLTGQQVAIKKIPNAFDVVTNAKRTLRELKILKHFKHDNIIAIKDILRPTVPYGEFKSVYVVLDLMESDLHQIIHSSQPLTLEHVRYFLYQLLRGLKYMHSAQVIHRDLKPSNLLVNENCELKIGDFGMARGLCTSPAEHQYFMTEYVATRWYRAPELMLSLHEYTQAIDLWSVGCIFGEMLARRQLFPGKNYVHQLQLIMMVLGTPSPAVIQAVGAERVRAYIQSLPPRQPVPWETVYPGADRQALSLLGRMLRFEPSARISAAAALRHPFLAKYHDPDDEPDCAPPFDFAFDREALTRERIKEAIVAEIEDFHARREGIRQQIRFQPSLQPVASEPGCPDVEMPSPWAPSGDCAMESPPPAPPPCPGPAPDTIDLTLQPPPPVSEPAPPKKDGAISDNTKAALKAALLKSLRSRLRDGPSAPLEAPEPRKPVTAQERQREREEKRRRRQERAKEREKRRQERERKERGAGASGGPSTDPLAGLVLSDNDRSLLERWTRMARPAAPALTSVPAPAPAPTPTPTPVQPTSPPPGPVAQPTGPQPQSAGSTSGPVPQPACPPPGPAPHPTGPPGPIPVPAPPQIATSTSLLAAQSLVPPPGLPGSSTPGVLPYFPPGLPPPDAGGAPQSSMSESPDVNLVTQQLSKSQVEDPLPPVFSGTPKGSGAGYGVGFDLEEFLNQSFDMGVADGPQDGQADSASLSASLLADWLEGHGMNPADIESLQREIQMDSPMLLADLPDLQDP
NAD(+) hydrolase SARM1 (Homo sapiens), sequence (Q6SZW1 whole entry, looked up): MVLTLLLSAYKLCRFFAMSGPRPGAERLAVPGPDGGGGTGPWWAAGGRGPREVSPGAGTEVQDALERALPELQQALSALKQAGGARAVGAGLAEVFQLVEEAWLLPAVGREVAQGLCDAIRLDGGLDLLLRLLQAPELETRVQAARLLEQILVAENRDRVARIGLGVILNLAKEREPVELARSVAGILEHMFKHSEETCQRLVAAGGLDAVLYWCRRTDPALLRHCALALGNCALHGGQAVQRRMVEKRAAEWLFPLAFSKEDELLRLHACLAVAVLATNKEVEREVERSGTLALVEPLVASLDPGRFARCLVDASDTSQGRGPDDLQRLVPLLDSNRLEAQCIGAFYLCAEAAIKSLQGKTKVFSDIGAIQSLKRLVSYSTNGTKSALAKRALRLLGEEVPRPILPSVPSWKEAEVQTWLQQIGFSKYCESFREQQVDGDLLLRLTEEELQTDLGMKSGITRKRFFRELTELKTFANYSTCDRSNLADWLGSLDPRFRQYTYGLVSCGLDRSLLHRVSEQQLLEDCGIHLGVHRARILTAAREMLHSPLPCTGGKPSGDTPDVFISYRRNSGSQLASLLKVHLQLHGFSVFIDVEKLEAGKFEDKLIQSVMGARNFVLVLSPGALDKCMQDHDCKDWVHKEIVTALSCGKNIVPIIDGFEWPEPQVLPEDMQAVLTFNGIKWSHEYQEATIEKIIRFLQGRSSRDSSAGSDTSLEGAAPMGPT

By inhibition is commonly meant the change of the read-out against control, counted positive when it falls. Consider `C=CC1=C(C)C2=CC3=NC(=C(CC(=O)O)C4=NC(=C(C)C4=C(O)O)C=c4[nH]c(c(C)c4CC)=CC1=N2)C(CCC(=O)O)C3C` (stereo unspecified), for which the remaining NAD in assay [1] was 10 nM (inactive). For the same compound, the inhibition in assay [2] (at 0.5 µM, stronger effect = higher value) was -22.2% (inactive); in assay [2] (measured here: combination with BGB IC20, at 0.005 µM) it was -27.4%; in [2] (measured here: combination with BGB IC40, at 0.005 µM), -20.4%; in assay [2] (setting [18]), -7.95%; in assay [2] (measured here: combination with cisplatin, at 0.5 µM, stronger effect = higher value), -18.8%; in [2] (measured here: combination with cisplatin, at 5 µM, stronger effect = higher value), -59.6%. For the same compound, the inhibition in [3] (BGB combo, at 5 µM) was -5.94%; in assay [3] (at 0.5 µM), -6.06% (inactive); in assay [3] (cisplatin combo, at 5 µM), 3.3%; in assay [3] (setting [19]) it was -2.85%; in [3] (setting [20]) it was 8.33%; in [3] (single agent, at 5 µM) it was 10.4%. The inhibition is -23.1% in assay [4] (BGB IC20 combo, at 0.005 µM); -25.1% in [4] (BGB IC40 combo, at 0.005 µM); -20% in [4] (BGB IC40 combo, at 0.05 µM); -26.5% (inactive) in assay [4] (at 0.5 µM); -20% in assay [4] (cisplatin combo, at 0.05 µM); -42.5% in assay [4] (cisplatin combo, at 0.5 µM). Besides, the inhibition in assay [4] (cisplatin combo, at 5 µM) was -25.5%; in [4] (measured here: 5 uM single agent, at 5 µM), 5.39%; in assay [5] (at 0.5 µM), -18.3% (inactive); in assay [5] (setting [18]), -22.1%; in [5] (setting [21]), -13.2%; in assay [5] (setting [22]), -2.96%. In addition, the inhibition in assay [6] (at 0.5 µM) was -16.7% (inactive); in assay [6] (measured here: with BGB IC20, at 0.5 µM), -29.2%; in [6] (measured here: with BGB IC20, at 5 µM) it was -11.5%; in assay [6] (measured here: with cisplatin IC20, at 0.5 µM), -27.9%; in assay [6] (measured here: with cisplatin IC20, at 5 µM) it was -1.9%; in [6] (single agent, at 5 µM), 1.12%. Moreover, the inhibition was -39.9% (inactive) in [7] (at 0.5 µM); -14.4% in assay [7] (measured here: combination with BGB at IC20, at 0.5 µM); -71.5% in [7] (measured here: combination with cisplatin at IC20, at 0.5 µM); -9.12% (inactive) in [8] (at 0.5 µM); -0.977% in assay [8] (measured here: combo with BGB at IC20, at 0.5 µM); -18.8% in assay [8] (measured here: combo with cisplatin at IC20, at 0.5 µM). The inhibition is -0.22% (inactive) in [9] (at 0.5 µM); -17.7% in assay [9] (measured here: inhibition with BGB combination, at 0.05 µM); -4.64% in assay [9] (measured here: inhibition with cisplatin combination, at 0.05 µM); -20% (inactive) in assay [10] (at 0.5 µM); -3.5% in [10] (setting [21]); -14.7% in [10] (setting [22]). The inhibition in assay [11] (at 0.5 µM) is -19% (inactive); in [11] (measured here: BGB combination, at 0.5 µM), -19.5%; in assay [11] (measured here: BGB combination, at 5 µM), -14.7%; in assay [11] (measured here: cisplatin combination, at 0.5 µM) it was -36.2%; in assay [11] (measured here: cisplatin combination, at 5 µM), -11.5%; in [12] (BGB combination, concentration series, at 5 µM), 12.6%. Further, the inhibition is -3.06% (inactive) in [12] (at 0.5 µM); 10.4% in assay [12] (cisplatin combination, concentration series, at 5 µM); -8.5% (inactive) in assay [13]; -9.9% in assay [13] (measured here: combo with BGB IC20); -17.9% in [13] (measured here: combo with cisplatin IC20); -4.34% (inactive) in [14] (at 0.5 µM). Moreover, the inhibition in assay [14] (cisplatin combination, at 0.5 µM) is 3.74%; in assay [14] (cisplatin combination, at 5 µM) it was -40.8%; in assay [14] (measured here: BGB IC40 combination 0.05 uM, at 0.05 µM), -3.49%; in assay [14] (single agent, at 5 µM), -10.5%; in assay [15] (at 0.5 µM) it was -15.6% (inactive); in assay [15] (cisplatin combo, at 5 µM), 30.7%. The inhibition in [15] (measured here: BGB IC40 combination, at 0.05 µM) was -38.7%; in [15] (setting [21]), -5.59%; in assay [15] (single agent, at 5 µM) it was -26.5%; in [16] (at 0.5 µM) it was -23.9% (inactive); in assay [16] (setting [19]), 2.58%; in assay [16] (setting [20]), -37.1%. Also, the inhibition is 3.9% in assay [16] (single agent, at 0.05 µM) and 17% in [16] (single agent, at 5 µM).
Consider `CO[C@H]1C[C@@H]2CC[C@@H](C)[C@@](O)(O2)C(=O)C(=O)N2CCCC[C@H]2C(=O)O[C@H]([C@H](C)C[C@@H]2CC[C@@H](O)[C@H](OC)C2)CC(=O)[C@H](C)/C=C(\C)[C@@H](O)[C@@H](OC)C(=O)[C@H](C)C[C@H](C)\C=C/C=C/C=C/1C`, for which the remaining NAD in assay [1] was 10 nM (inactive). The luciferase signal in [17] is 64 AU (inactive).
Consider `COC(=O)/C=C/C(C)=C\C=C\C(C)=C\C=C\C=C(C)\C=C\C=C(C)\C=C\C(=O)O`, for which the luciferase signal in assay [17] was 64 AU (inactive).
On the same count and under the same terms, in the case of `CC(C)C(NC(=O)C(Cc1ccc(O)cc1)NC(=O)C(NC(=O)C(F)(F)F)C(C)C)C(=O)O` (stereo not drawn) (Tfa-Val-Tyr-Val-OH; configuration not given here) it was 64 AU (inactive); in that of `COC(=O)C[C@H]1C(C)(C)C(=O)[C@@H]2CC3=C4CC(=O)O[C@@H](c5ccoc5)[C@]4(C)CC[C@@H]3[C@@]1(C)C2=O`, 32 AU (inactive).
For the compound `Cn1nnnc1SCC1=C(C(=O)O)N2C(=O)[C@@H](NC(=O)[C@H](OC=O)c3ccccc3)[C@H]2SC1`, the remaining NAD in assay [1] was 10 nM (inactive). Also, the luciferase signal in assay [17] is 16 AU (inactive).
